Source: PubChem BioAssay AID602440 (Sanford-Burnham Center for Chemical Genomics, 2012)
The campaign covered roughly 360,000 compounds. About 2,300 (0.64%) were called active. No stated cut-off is given here; in the data, active means inhibition mostly above about 40% (no sharp cut-off); inactive means mostly below about 27%. What follows is part of a selection rich in actives, with near analogues and random picks from the rest.

target: Sentrin-specific protease 8 (Homo sapiens) (UniProt Q96LD8); assay: human SENP8 protease inhibitors, primary screen, biochemical, fluorescence, Nedd8 protein substrate, uHTS (AID 602440); settings: recombinant SENP8, Nedd8 substrate fluorescence; at 20 µM; stronger effect = higher value
Sequence (Q96LD8 whole entry, looked up): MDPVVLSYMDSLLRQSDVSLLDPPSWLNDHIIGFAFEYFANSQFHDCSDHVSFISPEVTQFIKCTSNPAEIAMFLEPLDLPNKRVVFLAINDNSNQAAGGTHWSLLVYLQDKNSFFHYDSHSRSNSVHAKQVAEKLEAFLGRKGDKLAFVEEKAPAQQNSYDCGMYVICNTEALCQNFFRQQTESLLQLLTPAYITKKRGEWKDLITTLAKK

Compound | inhibition
CCOCCc1c(O)[nH]c(=S)[nH]c1=O | 21.8% (inactive)
CC(C(=O)Nc1ccc(Cl)cc1Cl)N1CC=C(c2ccccc2)CC1 (stereo not given) | 26.7% (inactive)
CC(=O)Nc1ccc(C(=O)C(Cc2ccccc2)N(C)C)cc1 (stereo not given) | -0.4% (inactive)
CN(c1ccccc1)c1ccc([N+](=O)[O-])c2nonc12 | 44.1% (active)
O=C(O)CCn1cc(C=C2C(=O)NC(=S)NC2=O)c(-c2cccc(Br)c2)n1 | 2.3% (inactive)
COC(=O)C1=C(c2ccc(F)cc2OCc2ccccc2)C[C@@H]2CC[C@H]1N2C(=O)NCc1ccc(OC)c(OC)c1 | 14.1% (inactive)
CCOC(=O)CNC(=O)N1Cc2cc(N3CCCCC3)ccc2-n2nncc2C1 | -24.7% (inactive)
O=c1[nH]c(=O)n(CCc2ccccc2)c(O)c1/C=N/N1CCOCC1 | 11.3% (inactive)
O=C1N=c2ccccc2=C/C1=C\c1c(O)[nH]c(=S)[nH]c1=O | -52.5% (inactive)
CCN(CC)c1ccc([N+](=O)[O-])c2cccnc12 | 36.3% (inactive)
CC(C)CN1CCN(Cc2ccccc2C(F)(F)F)CC1CCO (stereo not given) | -4% (inactive)
CCN(CC)CCOC(=O)c1cc2cc(COC)ccc2o1 | 15.2% (inactive)
COc1ccc2c(c1)[C@]13CCCCC1C(C2)N(C)CC3 (stereo not given in full) | 2% (inactive)
COC1C(O)C(C)OC(OC2CCC3(C=O)C(CCC4C3CCC3(C)C(C5=CC(=O)OC5)CCC43O)C2)C1O (stereo not given) | 66.8% (active)
CC(=CCOc1ccc2ccc(=O)oc2c1)C1=CC(=O)C(C)(C)O1 | -260% (inactive)
CCOC(=O)[C@]12Cc3ccccc3[C@H]1N(C1CCCCC1)C(=O)c1cc(OC)ccc12 | -7.7% (inactive)
N[C@@H](Cc1c[nH]c2ccccc12)c1nnc(SCc2c(F)cccc2Cl)o1 | 18% (inactive)
C[C@]12CCCCC1=CC(=O)C1C2CC[C@@]2(C)C1C[C@@H](F)[C@@H]2O (stereo not given in full) | -0.8% (inactive)
COC(=O)C1=C(c2cc3ccccc3o2)C[C@@H]2CC[C@H]1N2C(=O)NC1CCCCC1 | 11.5% (inactive)
O=C1NC(=O)N(c2ccccc2)C(=O)/C1=C/c1ccc([N+](=O)[O-])s1 | 64.6% (active)
O=C1/C(=C\c2ccc3c(c2)OCO3)N2CCC1CC2 | 13.7% (inactive)
CC1=C2C(=O)C3C(CC=C4CC(OC5OC(O)C(O)C(O)C5CO)CCC43C)C2CCC12OC1CC(C)CNC1C2C (stereo not given) | 41.4% (active)
O=c1c2ccccc2nc(/C=C/c2ccco2)n1-c1ccccc1O | -36.8% (inactive)

Compound | inhibition
CCCCCCCCCCCCn1ccc(=N)cc1 | 26.2% (inactive)
Cc1ccc(Cn2c(C)c3cnn(CC(=O)N4CCC5(CC4)OCCO5)c(=O)c3c2C)cc1 | -29% (inactive)
CCC(C)(O)C(=O)OC1C(=O)OC2CC3C(C)=CC(=O)C(O)C3(C)C3C4(O)OCC23C1C(C)C4O (stereo not given) | 15.7% (inactive)
CN(C)C(=O)Oc1ccc2c(c1)O/C(=C\c1ccccc1)C2=O | -9.7% (inactive)
CNC(=O)N(C)c1nnc(C(C)(C)C)s1 | 17.7% (inactive)
COc1ccccc1N=Nc1c(O)[nH]c(=S)[nH]c1=O | 49% (active)
c1cc2c(cc1C1OCC3C(c4ccc5c(c4)OCO5)OCC13)OCO2 (stereo not given) | 62.3% (active)
C[N+]12CN3CN(CN(C3)C1)C2 | 12.2% (inactive)
CC(Cc1ccccc1)NCCC(c1ccccc1)c1ccccc1 (stereo not given) | 8.1% (inactive)
O=C(O)C1CSC(c2cccnc2)N1 (stereo not given) | 6.7% (inactive)
CNP1(NC)=Nc2nn(-c3ccccc3)c(N)c2C(c2ccccc2)=N1 | 21.7% (inactive)
C=Cn1ccnc1P(=S)(c1cc(N(CC)CC)ns1)c1nccn1C=C | 1.5% (inactive)
CCOC(=O)CC(SP1(=S)OCC2(CCCCO2)C(C2CCCCO2)O1)C(=O)OCC (stereo not given) | 2.3% (inactive)
COc1ccc(C(=O)CC2C(=O)N(C)C(=O)N(C)C2=O)cc1 | 42.5% (active)
COc1ccc(C(=O)C2CN(C)CC2C(=O)c2ccc(OC)cc2)cc1 (stereo not given) | 14.3% (inactive)
c1cc2c(cc1[C@H]1OC[C@H]3[C@@H]1CO[C@@H]3c1ccc3c(c1)OCO3)OCO2 | 12.2% (inactive)
c1ccc(N2Cc3ccccc3-n3nncc3C2)nc1 | 14.6% (inactive)
CC(=O)OC1C2(CC3N4C(=O)C5(CO)SSC4(CC31O)C(=O)N5C)OC(C)C(C)(C)C2=O (stereo not given) | -4.6% (inactive)
CCOP(=O)(OCC)C(NC(=O)c1ccc(OC)cc1)C(Cl)(Cl)Cl (stereo not given) | 4.3% (inactive)
C[C@]12CC[C@H](O)C[C@H]1CC[C@@H]1C2CC[C@]2(C)[C@@H](C3=CC(=O)OC3)[C@@H](O)C[C@]12O (stereo not given in full) | 15.3% (inactive)
CC(Cc1ccccc1)NC=O (stereo not given) | 50.7% (active)
C=CC12CN(C)[C@@H]3C4CO[C@H](C[C@H]41)[C@]1(C(=O)Nc4ccccc41)[C@@H]32 (stereo not given in full) | 40.4% (active)
